Assay results from PubChem BioAssay (NCATS).
Records with an inconclusive call do not appear. Values without a mark were called inactive. The source made the active and inactive calls. Calls follow the shape of the dose curve; as a rule, active = well fitted inhibition curve with a large enough effect; inconclusive = small, poorly fitted or top-dose-only effect; inactive = no such curve, though single readings can be large or run the other way.

These molecules were tested on Zika virus NS2B-NS3 protease (unlinked complex) (assay: Primary screen GU Rhodamine qHTS for Zika virus inhibitors: Unlinked NS2B-NS3 protease assay (AID 1347159; also: nearly all actives have a fitted effect of over 60% in size)). Settings: Recombinant ZIKV NS2B-NS3 protease, Rhodamine110 substrate fluorescence; series mostly up to 107 µM; activity change, negative = inhibition: at the top concentration.
Summary of the method: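 Percent inhibition came from the 15-min rise in Rhodamine110 fluorescence (1.5 microM substrate, ~15% conversion), normalized to no-inhibitor and no-enzyme wells and Hill-fitted. Unlinked protease, 25 nM, pH 8.0 Tris buffer; compounds up to 114 microM, 15-min preincubation.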
% is scaled to controls: 0 for no effect and ±100 for the full control effect; potency is read from the fitted curve at half-maximal effect.

Question: With `O=C1Cc2cc(CCN3CCN(c4nsc5ccccc45)CC3)c(Cl)cc2N1` as the molecule, how does the “activity change, negative = inhibition” value read?
Answer: Its value is 0.773%.

Question: With `Clc1ccc2c(c1)C(N1CCNCC1)=Nc1ccccc1O2` as the molecule, how does the “activity change, negative = inhibition” value read?
Answer: Its value is 39.8%.

Question: Which “activity change, negative = inhibition” value does the source give for `CC1(C)O[C@H]2CC(=O)OC[C@]23[C@H]2CC[C@@]4(C)[C@H](c5ccoc5)OC(=O)[C@H]5O[C@]54[C@]2(C)C(=O)C[C@@H]13` here?
Answer: The value was 2.88% [at 57.1 µM].

Question: Which Potency does the source give for `CC[C@@]1(O)C(=O)OCc2c1cc1n(c2=O)Cc2cc3c(CN(C)C)c(O)ccc3nc2-1` here?
Answer: The Potency was 20 µM (active).

Question: How did the “activity change, negative = inhibition” value turn out when `Cc1cc(C(C)(C)C)c(O)c(C)c1CC1=NCCN1` was run?
Answer: The value was 22%.

Question: With `O=C(c1ccc(F)cc1)C1CCN(CCn2c(=O)[nH]c3ccccc3c2=O)CC1` as the molecule, how does the “activity change, negative = inhibition” value read?
Answer: Its value is -56.5%.

Question: Which “activity change, negative = inhibition” value does the source give for `CNCCCC12CCC(c3ccccc31)c1ccccc12` here?
Answer: Its value is 15.5%.

Question: With `Cc1ccc(-c2cc(C(F)(F)F)nn2-c2ccc(S(N)(=O)=O)cc2)cc1` as the molecule, how does the “activity change, negative = inhibition” value read?
Answer: The value was 0%.
